Only some compounds are listed: those with a hit (about 3.9% of all), similar ones and a draw of the others.
Cardio protect: protects H9c2 cardiomyocytes from peroxide injury; H2O2 injury protection, ATPLite, 2 h; 0.63% of 360,000 active; AID 588492; protection from H2O2 cell death, % at 20 µM;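 active = compounds giving at least 50% protection of heart cells from peroxide-induced death in the single-dose screen, raw or plate-pattern-corrected value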
UBC9 SUMO inh: SUMOylation inhibition. HTRF SUMOylation assay, SAE1/SAE2 + UBC9, in vitro. inhibition, % at 35 µM. 0.36% of 290,000 active. AID 2006; in the data active = inhibition above about 50%, passing the limit was not always enough; inconclusive = no clear call, values can overlap the other calls
NTR1 agonist: NTR1 (human) agonism | P30989 | NTR1-U2OS beta-arrestin-GFP spot imaging, agonist mode | activation, % at 20 µM | 0.17% of 330,000 active;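 active = activation at or above 40% of the spot to cytoplasm intensity ratio, with at least 20 cells analyzed; inconclusive = wells under 20 cells, flagged as cytotoxic or low count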
Target sequence (P30989 whole entry, looked up): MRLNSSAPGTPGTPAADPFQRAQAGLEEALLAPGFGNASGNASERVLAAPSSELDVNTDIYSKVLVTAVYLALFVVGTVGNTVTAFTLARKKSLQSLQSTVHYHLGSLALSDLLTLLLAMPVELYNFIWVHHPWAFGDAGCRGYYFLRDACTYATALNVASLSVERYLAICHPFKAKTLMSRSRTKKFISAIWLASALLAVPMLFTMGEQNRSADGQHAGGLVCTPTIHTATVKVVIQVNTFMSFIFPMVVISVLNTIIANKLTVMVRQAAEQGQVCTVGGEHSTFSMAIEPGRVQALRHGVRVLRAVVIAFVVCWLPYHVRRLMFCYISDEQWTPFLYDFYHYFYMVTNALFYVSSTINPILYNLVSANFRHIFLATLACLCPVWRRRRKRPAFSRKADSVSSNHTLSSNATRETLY
ALR inh: inhibitors of human sulfhydryl oxidase ALR. 3.8% of 290,000 active. purified ALR, DTT oxidation, H2O2 HRP-luminol luminescence. inhibition, % (concentration not given with the values). P55789;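 active = mean replicate inhibition above about 79%, with every replicate also reaching it, limit read from the data; inconclusive = only one of the two criteria met; inactive = mean below limit and not every replicate reaching it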
Target sequence (P55789 whole entry, looked up): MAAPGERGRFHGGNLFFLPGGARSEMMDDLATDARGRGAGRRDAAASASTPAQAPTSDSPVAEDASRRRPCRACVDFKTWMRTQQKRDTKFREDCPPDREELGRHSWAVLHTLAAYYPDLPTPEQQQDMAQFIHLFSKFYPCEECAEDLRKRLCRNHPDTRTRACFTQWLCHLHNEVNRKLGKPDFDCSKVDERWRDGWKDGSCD
Hits are given with their value.

`O=C(Nc1ccc(F)c(Cl)c1)C1CCCN(c2cnccn2)C1` (stereo not given) gave Cardio protect inactive, NTR1 agonist inactive and ALR inh inactive.
COc1ccc(-c2csc(C(C#N)=C(O)CSc3nccn3C)n2)cc1OC was read as Cardio protect 56.8.
`Cc1cc(C)nc(Nc2ccc(N3CCCC3)cc2)n1` gave Cardio protect inactive, UBC9 SUMO inh inactive, NTR1 agonist inactive and ALR inh inactive.
CC(=O)c1ccc(-c2[nH]c3ccccc3c2CCN2C(=O)c3ccccc3C2=O)cc1 was read as Cardio protect 65.4.
For O=C(COc1coc(CN2CCN(c3ccccc3)CC2)cc1=O)NCC1CCCO1 (stereo not given) the results were Cardio protect inactive, NTR1 agonist inactive and ALR inh 93.4.
`Cc1oc(=O)c(NC(=O)c2cccc(Cl)c2)cc1C(=O)c1ccccc1` gave Cardio protect inactive, UBC9 SUMO inh inactive, NTR1 agonist inactive and ALR inh 97.5.
Screening Cc1nc([N+](=O)[O-])c(SCC(N)=O)n1Cc1ccccc1 returned Cardio protect inactive, UBC9 SUMO inh inactive, NTR1 agonist inactive and ALR inh inactive.
For C=CCNc1nc(Cl)nc(NC2CCCCC2)n1 the results were Cardio protect inactive, UBC9 SUMO inh inactive, NTR1 agonist inactive and ALR inh inactive.
Cc1noc(C)c1S(=O)(=O)N1CCCC(C(=O)NCC2CCCO2)C1 (stereo not given) was read as Cardio protect inactive, UBC9 SUMO inh inactive, NTR1 agonist inactive and ALR inh inactive.
`COc1cc(C(=O)NS(=O)(=O)c2ccccc2C)ccc1Cc1cn(C)c2ccc(NC(=O)OC3CCCC3)cc12` gave UBC9 SUMO inh 72.5, NTR1 agonist inactive and ALR inh 97.3.
`Cc1ccc(NC(=O)CSc2ccc(-c3cccnc3)nn2)c(C)c1` gave Cardio protect inactive, UBC9 SUMO inh inactive, NTR1 agonist inactive and ALR inh inactive.
For CCn1c(=O)cc(OCC(=O)NCCCN2CC(C)CC(C)C2)c2ccccc21 (stereo not given) the results were Cardio protect inactive, UBC9 SUMO inh inactive, NTR1 agonist inactive and ALR inh inactive.
For Cc1ccc(S(=O)ONc2cccc(NOS(=O)c3ccc(C)cc3)c2)cc1 (stereo not given) the results were Cardio protect inactive.
For CCOC(=O)c1ccccc1NC(=O)c1ccc2c(=O)n3c(nc2c1)CCCCC3 the results were Cardio protect 51.2, UBC9 SUMO inh inactive, NTR1 agonist inactive and ALR inh inactive.
For Cc1ccc(NC(=O)CSc2nc3ccccc3c(=O)n2CCCN2CCCCC2)cc1C the results were Cardio protect inactive, UBC9 SUMO inh inactive, NTR1 agonist inactive and ALR inh 98.
For COc1ccc(/C=C(\CC(=O)O)c2nc3ccccc3s2)cc1O the results were Cardio protect inactive, UBC9 SUMO inh inactive, NTR1 agonist inactive and ALR inh 91.9.
`Cc1ccc2cc3cc(C(=O)NCCCN4CCCC4=O)oc3nc2c1` gave Cardio protect inactive, UBC9 SUMO inh inactive, NTR1 agonist inactive and ALR inh 78.0.
For O=C(NCCc1ccncc1)C12CC3CC(CC(C3)C1)C2 the results were Cardio protect inactive, UBC9 SUMO inh inactive, NTR1 agonist inactive and ALR inh inactive.
Screening Cc1cc(Cl)ccc1OC(C)C(=O)Nc1ccc(S(=O)(=O)Nc2cnc3ccccc3n2)cc1 (stereo not given) returned Cardio protect inactive, UBC9 SUMO inh inactive, NTR1 agonist inactive and ALR inh inactive.
For COc1ccc(S(=O)(=O)Nc2cccc3c2O[C@H](CN(C)C(=O)Nc2ccc(C(F)(F)F)cc2)[C@@H](C)CN([C@H](C)CO)C3=O)cc1 the results were Cardio protect inactive, NTR1 agonist inactive and ALR inh inactive.
Screening COc1ccc(N2CCN(CC(O)COc3c(OC)cccc3OC)CC2)cc1 (stereo not given) returned Cardio protect inactive, UBC9 SUMO inh inactive, NTR1 agonist inactive and ALR inh inactive.
Cc1cc2oc(C(=O)N(Cc3ccc(N(C)C)cc3)CC3CCCO3)c(C)c2cc1C (stereo not given) was read as Cardio protect inactive, UBC9 SUMO inh inactive, NTR1 agonist inactive and ALR inh inactive.
Screening CC(C)[C@H](NC(=O)c1ccccc1)C(=O)OCC(=O)c1ccccc1F returned Cardio protect inactive, UBC9 SUMO inh inactive, NTR1 agonist inactive and ALR inh 88.4.
For CSCc1ccc(C(=O)NC2CC(C)(C)Cc3c2cnn3-c2ccc(F)cc2)o1 (stereo not given) the results were Cardio protect inactive, UBC9 SUMO inh inactive, NTR1 agonist inactive and ALR inh 94.5.
Screening CCOc1cc(CNc2ccccc2SC)ccc1O returned UBC9 SUMO inh inactive, NTR1 agonist inactive and ALR inh 80.3.
O=C(Oc1cc2oc(=O)cc(-c3ccccc3)c2cc1Cl)C1CCCCC1 was read as Cardio protect inactive, UBC9 SUMO inh inactive, NTR1 agonist inactive and ALR inh 98.5.
OCCN(Cc1ccccc1)c1ncnc2sccc12 was read as Cardio protect inactive, UBC9 SUMO inh inactive, NTR1 agonist inactive and ALR inh inactive.
O=C(Nc1cccnc1Cl)C1=NN(c2ccccc2)C(=O)CC1 was read as Cardio protect inactive, UBC9 SUMO inh inactive, NTR1 agonist inactive and ALR inh inactive.
CC1=NN(Cc2ccccc2)C(=O)C1C(c1ccc(Cl)cc1)C(C#N)C#N (stereo not given) was read as Cardio protect inactive, UBC9 SUMO inh inactive, NTR1 agonist inactive and ALR inh inactive.
For Cc1nc2c3ccccc3nc(NNC(=O)CCC(=O)N3CCN(c4ccc(F)cc4)CC3)n2n1 the results were Cardio protect inactive, UBC9 SUMO inh inactive, NTR1 agonist inactive and ALR inh 89.7.
O=C(NCc1ccncc1)C(=O)NCC(c1ccco1)N1CCN(c2ccccc2)CC1 (stereo not given) was read as Cardio protect inactive, UBC9 SUMO inh inactive, NTR1 agonist inactive and ALR inh 99.2.
`CCCCNC(=O)c1ccc(Cn2c(=S)[nH]c3c([nH]c4ccc(OC)cc43)c2=O)cc1` gave Cardio protect inactive, UBC9 SUMO inh 53.2, NTR1 agonist inactive and ALR inh inactive.
`Cn1nc2c3cc(F)ccc3n(Cc3ccc(F)cc3)cc-2c1=O` gave Cardio protect inactive, UBC9 SUMO inh inactive, NTR1 agonist inactive and ALR inh inactive.
O=C1c2ccccc2C(=O)N1CCc1c(-c2ccccc2)[nH]c2ccccc12 was read as Cardio protect inactive.
For NC(=O)CCN1CCN(Cc2nc(C(c3ccccc3)c3ccccc3)no2)CC1 the results were Cardio protect inactive, UBC9 SUMO inh inactive, NTR1 agonist inactive and ALR inh inactive.
Screening CC1(C)CC(=O)C=C(Nc2ccccc2N)C1 returned Cardio protect inactive, UBC9 SUMO inh inactive, NTR1 agonist inactive and ALR inh 98.7.
For CC(=O)Nc1ccc(NC(=O)Cn2c(-c3ccc(F)cc3)cnc2SCC(=O)Nc2c(C)cccc2C)cc1 the results were Cardio protect inactive, UBC9 SUMO inh 51.1, NTR1 agonist inactive and ALR inh inactive.
Screening O=C(O)Cn1nnc(-c2cccs2)n1 returned Cardio protect inactive, UBC9 SUMO inh inactive, NTR1 agonist inactive and ALR inh inactive.
For Cc1ccc(C(C(=O)NCc2ccccc2)N(C(=O)c2ccccn2)c2ccccc2)o1 (stereo not given) the results were Cardio protect inactive, UBC9 SUMO inh inactive, NTR1 agonist inactive and ALR inh inactive.
`Oc1ccc(-c2csc(Nc3ccccn3)n2)c(O)c1` gave Cardio protect inactive, UBC9 SUMO inh inactive, NTR1 agonist inactive and ALR inh 93.

Compound activity (PubChem)
